# PKA-R2B act: activates the human PKA-R2B holoenzyme complex. PKA-R2B holoenzyme dissociation, Cy5-IP20 fluorescence polarization; R2B truncated from residue 108, S112A mutant; 0% DMSO only, 100% 113 µM cGMP. activation, % at 11.4 µM. 340,000 tested, 0.079% active;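 active means activation above a cutoff set at the mean over all compounds plus 3 SD, cut at about 18% in these data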;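 further: higher means more holoenzyme dissociation and a rise in polarization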
# Target sequence (P31323 whole entry, looked up, other chains not shown, the tested form may be a part): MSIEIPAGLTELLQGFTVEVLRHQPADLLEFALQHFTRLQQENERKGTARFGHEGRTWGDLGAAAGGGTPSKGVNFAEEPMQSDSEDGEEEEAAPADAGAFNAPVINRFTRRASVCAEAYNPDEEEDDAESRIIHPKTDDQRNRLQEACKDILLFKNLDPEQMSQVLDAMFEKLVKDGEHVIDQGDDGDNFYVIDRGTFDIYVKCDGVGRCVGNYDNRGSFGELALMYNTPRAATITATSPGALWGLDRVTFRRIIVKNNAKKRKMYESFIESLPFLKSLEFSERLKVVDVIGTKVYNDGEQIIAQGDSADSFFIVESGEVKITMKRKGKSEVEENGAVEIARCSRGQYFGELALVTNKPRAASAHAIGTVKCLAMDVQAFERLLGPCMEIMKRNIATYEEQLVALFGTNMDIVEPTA
# PKA-R1A act: PKA-R1A complex activation. P00514+P68181. PKA-R1A dissociation, Cy5-IP20 fluorescence polarization; scaled: DMSO 0%, 113 µM cGMP 100%. activation, % at 11.4 µM. 340,000 tested, 0.083% active;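 active means percent activation above the mean of all tested compounds plus 3 SD, cut at about 19% in these data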;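 further: higher means more PKAc released from R1A so a rise in polarization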
# MsrA inh: bovine MsrA inhibition; purified bovine MsrA, absorbance read-out; inhibition, % at 15.5 µM; 360,000 tested, 0.75% active; AID 651718;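 further: 0% = vehicle wells with enzyme and 100% = reference inhibitor wells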
# MsrA act: activates bovine MsrA enzyme. purified bovine MsrA, absorbance read-out. activation, % at 10.6 µM. 360,000 tested, 0.3% active. AID 602163; in the data active means activation above about 7.5%;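 further: 0% = vehicle and 100% = reference activator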
# MsrA activ conf: confirmation of bovine methionine sulfoxide reductase A activators; 1,000 tested, 12% active; shares compounds with MsrA act; activation, % at 10.6 µM; purified bovine MsrA, absorbance read-out; in the data active means activation above about 4%;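 further: enzyme coupled to thioredoxin and thioredoxin reductase with NADPH; 0% = vehicle wells and 100% = reference activator wells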
# MsrA inh confirm: confirmation of bovine MsrA inhibitors; shares compounds with MsrA inh; purified bovine MsrA, absorbance read-out; inhibition, % at 15.5 µM; 2,300 tested, 41% active; AID 651822;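 further: coupled to thioredoxin reductase with NADPH and selenocystamine and DMSO as substrate; 0% = vehicle only and 100% = full effect of reference inhibitor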
# * marks the source's active call; other numbers are inactive results; . = no result shown; ! = not active in a repeat. Rows were chosen to be rich in hits. Some 1.1% of all compounds tested hit in one or more screens of this group. Unless noted, no stated cut-off is given here; in the data, active means inhibition above about 4.5%; inactive means the rest.
SMILES,PKA-R2B act,PKA-R1A act,MsrA inh,MsrA act,MsrA activ conf,others
CCc1noc(C)c1C(=O)N1CCN(S(=O)(=O)c2cccs2)CC1,7,-1,-1,10.0*,-1,
COc1ccc(/C=N/NC2=NS(=O)(=O)c3ccccc32)cc1OC(C)=O,-6,-3,5.4*,15*,-4,MsrA inh confirm=4
CCCCC(=O)NNC(=S)NC(=O)c1ccc([N+](=O)[O-])cc1,-1,1,1,7.8*,4.5*,
C=CCN=C1NC(c2cccc(F)c2)C(C(=O)OC)=C(C)N1Cc1cccc(C(F)(F)F)c1 (stereo unspecified),.,.,-1,.,.,
CCOC(=O)C1CCCN(CCCc2ccccc2)C1 (stereo unspecified),-11,5,0,14*!,-1,
COc1ccc(/C=C2\SC(N)=NC2=O)cc1Br,7,0,4.7*,-6,.,MsrA inh confirm=4
CC(=O)c1ccc(NC(=O)c2ccc([N+](=O)[O-])o2)cc1,0,6,11*,9.1*,2,MsrA inh confirm=5.7*
Cc1cc(C(=O)O)ccc1-c1ccc(/C=N/n2cnnc2)o1,4,-4,9.2*,8.4*,-6,MsrA inh confirm=6.5*
C#CCN(C[C@H]1[C@H](OC(=O)Nc2c(C)noc2C)[C@H](OC(=O)Nc2c(C)noc2C)CN(C(=O)OC(C)C)N1C(=O)OC(C)C)S(=O)(=O)c1ccc(C)cc1,.,.,-1,.,.,
C[C@@H]1ON(C)[C@H]2C[C@H]3c4[nH]c5c(-c6ccc7c(c6)OCO7)cccc5c4CCN3C(=O)[C@@H]12,.,.,0,.,.,
O=C(N[C@H](Cc1ccccc1)C(=O)NCCN1CCOCC1)[C@H]1O[C@@H](n2ccc(=O)[nH]c2=O)[C@H](O)[C@@H]1O,.,.,0,.,.,
COc1ccc2ccccc2c1/C=N/NC(=O)c1cccc(C)c1,0,1,2,9.4*,-1,
CCCCc1c(-c2ccccc2OC)ncn1C(C)c1ccccc1 (stereo unspecified),.,.,-1,.,.,
CCCCOCC1CN(CCCC)S(=O)(=O)c2c(cccc2Sc2ccc(SC)cc2)O1 (stereo unspecified),.,.,1,.,.,
Nc1ccc2c(c1)C(=O)c1ccccc1-2,-7,-1,0,-3,.,
O=C(O)CSc1cc(NS(=O)(=O)c2ccc(Cl)cc2)c2ccccc2c1O,5,3,9.5*,7.8*,0,MsrA inh confirm=0
O=C(Nc1ccc2c(c1)OCCO2)NC12CC3CC(CC(C3)C1)C2,-3,-3,0,9.1*,1,
COc1ccc(N2CCN(C(=O)C3CCN(S(=O)(=O)c4ccc5c(c4)CC(C)N5C(=O)C4CC4)CC3)CC2)cc1 (stereo unspecified),.,.,0,.,.,
N#CCOC(=O)c1cc(S(=O)(=O)N2CCCCC2)ccc1N1CCOCC1,-3,-4,0,12*,-3,
COC(=O)c1ccc2c(=O)n(Cc3ccc(C(=O)NCCCN4CCC(C)CC4)cc3)c(=S)[nH]c2c1,16,11,0,-13,.,
C#CCN1C(=O)[C@]2(OCCC=C[C@H]2C)c2ccccc21,.,.,0,.,.,
Oc1c(Br)cc(Br)cc1CNc1ccc(F)cc1,0,3,0,8.9*,-1,
Cc1c(C)n(CCc2ccccc2)c2ncnc(NCCO)c12,2,-11,0,10.0*,-1,
S=C1NCN(CC2CC2)CN1,.,.,1,.,.,
CSC(=Nc1ccccc1)N=C(SCc1ccccc1)N(C)C,-9,9,1,-4,.,
SMILES,PKA-R2B act,PKA-R1A act,MsrA inh,MsrA act,MsrA activ conf,others
CC1CC(C)CN(CCCNC(=O)CCNC(=O)Cn2ccc3ccccc3c2=O)C1 (stereo unspecified),-3,-4,0,7.7*,0,
O=C1C(Cl)=C(Nc2ccc(O)cc2)C(=O)c2ccccc21,0,-8,17*,9.2*,7.0*,MsrA inh confirm=12*
COCc1cc(N2CCN(C(=O)OC(C)(C)C)C[C@H]2C)ccc1N1CC[C@H](O)C1,.,.,-1,.,.,
COc1ccc(Nc2ccc(C(F)(F)F)cc2[N+](=O)[O-])cn1,-2,1,24*,13*,1,MsrA inh confirm=18*
Fc1ccccc1/C=N/n1c(COc2ccccc2)n[nH]c1=S,3,4,0,9.9*,1,
COc1ccc(-c2cc(C(F)(F)F)nc(N3CCOCC3)n2)cc1OC,-9,5,0,-1,.,
Cc1cccc2cc3cccc(C)c3nc12,-2,10,0,8.9*,0,
COc1cc(OC)c2c(-c3cccc(-c4cccc(C)c4)c3)cc(=O)oc2c1,-4,-9,1,-4,.,

# Assay outcomes: PubChem BioAssay, The Scripps Research Institute Molecular Screening Center
